Bioassay records: PubChem, National Center for Advancing Translational Sciences (NCATS)
Cruzain noTriton = inhibitors of Trypanosoma cruzi cruzain without detergent. Potency, µM, without a hit: max response, negative = inhibition, most hits filed as inhibitors. P25779. hit rate 2.3% among 200,000. purified cruzain, Z-FR-AMC fluorescence, no detergent;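 further: plate controls were enzyme without inhibitor for no effect and buffer without enzyme for full effect; nearly all actives have a fitted effect of over 40% in size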
Target sequence (P25779 123-467 limits assumed): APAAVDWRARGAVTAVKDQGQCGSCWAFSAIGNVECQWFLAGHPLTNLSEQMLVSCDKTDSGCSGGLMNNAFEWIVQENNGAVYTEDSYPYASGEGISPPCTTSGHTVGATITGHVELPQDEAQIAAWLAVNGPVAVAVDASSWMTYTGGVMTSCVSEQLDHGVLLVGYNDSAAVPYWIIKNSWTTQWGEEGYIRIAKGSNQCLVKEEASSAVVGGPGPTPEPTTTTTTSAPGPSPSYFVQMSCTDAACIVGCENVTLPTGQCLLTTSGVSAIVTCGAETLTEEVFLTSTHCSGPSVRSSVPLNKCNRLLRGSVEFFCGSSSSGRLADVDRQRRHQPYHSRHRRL
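Detergent-free condition (0.00005% Triton X-100) in acetate buffer pH 5.5 with DTT. 1.5 nM enzyme and compound were pre-mixed 15 min, then 2 uM Z-FR-AMC substrate added; reaction progress from fluorescence change between first and third reads (60 s).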
Cruzain inh Det = cruzain (T. cruzi) inhibition with detergent; hit rate 0.43% among 200,000; Potency, µM, for inactives: max response, negative = inhibition, hits mostly inhibitors; P25779; purified cruzain, Z-FR-AMC fluorescence, 0.01% Triton;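 further: plate controls were neutral wells for no effect and buffer without enzyme for full effect; nearly all actives have a fitted effect of over 40% in size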
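Cysteine protease activity tested under reducing, mildly acidic conditions (100 mM sodium acetate pH 5.5, 5 mM DTT) plus 0.01% Triton X-100. Cruzain 1.5 nM; substrate Z-FR-AMC 2 uM; 15 min compound preincubation at room temperature.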
Starred values were filed as active, the others as inactive; u = inconclusive; ! = a repeat was not active. Only some compounds are listed: those with a hit (about 2.5% of all), similar ones and a draw of the others. The call rests on the fitted dose curve; in most records, active means well fitted curve in the direction sought with a large enough effect; inconclusive means small, poorly fitted or top-dose-only effect, or another doubt; inactive means no such curve, though single readings can be large; an effect the other way counts as inactive or inconclusive. Potency means the concentration at half of the fitted maximal effect.

SMILES	Cruzain noTriton	Cruzain inh Det
O=C1C[C@H]2OCC=C3CN4CC[C@@]5(C(=O)O)[C@H](N1)C2[C@H]3C[C@H]45 (some centres not stated)	4%	0%
c1ccc2c(c1)CC(N1CCN(c3cccc4c3OCCO4)CC1)C2	-4%	-6%
COc1cc2c(cc1OC)-c1cc(N3CCCCCC3)nc(=O)n1CC2	13µM*	-15%
Cc1ccc(CNC(=O)Cn2c(=O)n(-c3ccc(C)c(F)c3)c(=O)c3sc4ccccc4c32)cc1	0%	0%
Cc1cc(C)c(NC(=O)Cn2nnc(-c3ccccc3)n2)c(C)c1	0%	1%
CCCC(=O)NCCc1c2n(c3ccc(OC)cc13)CCCc1ccccc1-2	u	-7%
COc1ccccc1CC(=O)Nc1ccc(-c2noc(COc3ccc(Cl)c(C)c3)n2)cc1	25µM*	4%
Cc1csc2nc(-c3cccc(NS(C)(=O)=O)c3)cn12	-6%	-1%
Nc1nnc(SCC(=O)c2ccc3ccccc3c2)s1	32µM*	-5%
COC(=O)CSc1ncc2c(n1)-c1ccccc1N(Cc1ccccc1C)S2(=O)=O	13µM*	0%
O=C(NC(=S)NNS(=O)(=O)c1ccccc1)c1ccccc1[N+](=O)[O-]	-15%	-17%
O=C(C1COc2ccccc2O1)N1CCn2c(nc3ccccc32)C1 (configuration not stated)	13µM*	-30%
CC(=O)c1ccc(NS(=O)(=O)c2ccc(C)cc2)cc1	6%	1%
O[C@@H](C1=C/C(=C\c2ccncc2)c2ccccc21)c1ccncc1	4%	-2%
COc1ccc(C(=O)Nc2ccc3nc4c(c(Nc5ccccc5OC)c3c2)CCCC4)c(OC)c1	-2%	-1%
CCc1ccccc1NC(=O)C1c2ccccc2Oc2ccccc21	25µM*	-2%
OCCNc1nc(Nc2ccccc2)nc(Nc2ccccc2)n1	-10%	-6%
CC(C)NC(=O)C1CCN(c2nc3ccccc3nc2C(F)(F)F)CC1	1%	2%
C/C(=N\NC(=O)CNC(=O)C(c1ccccc1)c1ccccc1)c1ccccc1	13µM*	5%
Brc1ccc(-c2nn3c(Cc4ccccc4)nnc3s2)o1	2%	0%
CC1CCN(c2[nH]c(=S)c(C#N)c3c2CCCC3)CC1	-21%	3%
C[C@@H](N1CCOCC1)[C@@](O)(c1ccccc1)c1ccccn1	0%	11%
Cn1cnc([N+](=O)[O-])c1[Se]c1nc(N)nc2c1ncn2[C@@H]1O[C@@H](CO)[C@H](O)[C@@H]1O	3%	-2%
CCc1nnc(SCc2cccc(F)c2)c2cc3sc(C)cc3n12	2%	-7%
COCCCN=C1NN=C(c2cc(C)n(-c3ccccc3)c2C)CS1	-5%	-7%
SMILES	Cruzain noTriton	Cruzain inh Det
COc1ccc(-c2noc(CSc3nc4ccccc4c(=O)n3-c3ccc(C)cc3)n2)cc1	16µM*	5%
C#CCSC1=C(C#N)C(c2cccs2)C(C(=O)OCC)=C(C)N1 (configuration not stated)	20µM*	-7%
O=C(NC1CCCCC1)N1CCC(c2nc3ccccc3[nH]2)CC1	0%	0%
CCCc1ccc(OC(=O)CSc2nnc(-c3cccs3)o2)cc1	-5%	-4%
O=C(COC(=O)CNC(=O)c1cccc(F)c1)NCCC1=CCCCC1	13µM*	16µM*
COc1cccc(-c2csc(N3CCN(S(=O)(=O)c4ccc(F)cc4)CC3)n2)c1	25µM*	0%
CS(=O)(=O)Nc1cccc(-c2ccc3ncnc(NCc4cccs4)c3c2)c1	-6%	-7%
Clc1cccc(/C=N\Nc2nccs2)c1	16µM*	25µM*
Cc1cccc(NC(=O)Cn2c(=O)n(Cc3ccc4c(c3)OCO4)c(=O)c3oc4ccccc4c32)c1C	5%	0%
COc1cc2c(C#N)c(N3CCCCC3)nc(N)c2c(N)n1	-28%	-13%
O=C(Cc1cccs1)Nc1nc(-c2ccccc2)cs1	0%	-10%
CCCc1cc(=O)n2[nH]c(NC(=O)c3ccccc3Cl)nc2n1	-6%	-1%
COC(=O)C(Cc1ccccc1)NC(=O)C(CC(C)C)NC(=O)OC(C)(C)C (configuration not stated)	32µM*	16µM*
Cc1ccccc1Nc1nc(-c2sc(NC(=O)c3cccc(Cl)c3)nc2C)cs1	6.3µM*	2%
Cc1nc(C(=O)Nc2cc(Cl)ccc2Cl)nn1-c1cc(OC(C)C)c(Cl)cc1Cl	25µM*	4%
Cc1ccc(NC(=O)c2nc[nH]c2C(=O)Nc2ccc(C)cc2)cc1	7.9µM*	3%
O=C(NCCCc1nc2ccccc2n1Cc1ccc(F)cc1)C1CCCCC1	-6%	-6%
COc1ccc(-c2nn(-c3ccccc3)cc2/C=N/NC(=O)c2ccc3c(c2)OCO3)cc1	u	-4%
Cc1cc2oc3c(c(=O)c2cc1C)C(c1cccc(Br)c1)N(Cc1ccco1)C3=O (configuration not stated)	u	-3%
COc1ccc(OC)c(-c2cc(C(=O)Nc3sc4c(c3C#N)CCC(C)C4)c3ccccc3n2)c1 (configuration not stated)	u	1%
COc1ccccc1/C=C/c1nc(C#N)c(N2CCN(c3ccccc3)CC2)o1	13%	4%
COc1cccc(-c2nc(N3CCNCC3)c3ccccc3n2)c1	0%	-1%
O=C1CCCCC(=O)N(c2ccccc2)c2ccccc21	6%	4%
Cc1ccc2ncc(C(=O)c3ccc(C)c(C)c3)c(S(=O)(=O)c3ccc(F)cc3)c2c1	u	-6%
COc1ccc(OCC(=O)NC(=S)Nc2ccc3c4c(cccc24)CC3)cc1	u	-12%
SMILES	Cruzain noTriton	Cruzain inh Det
COCCN1C(=O)c2oc3ccc(C)cc3c(=O)c2C12C(=O)N(C)c1ccccc12 (configuration not stated)	6%	0%
O=c1c(O)c(-c2ccc(O)c(O)c2)oc2cc(O)cc(O)c12	20µM*!	u
Cc1ccc2nc(/N=C(\N)NC(=O)N3c4ccccc4Sc4ccccc43)nc(C)c2c1	u	-4%
CCCc1ccc(-c2cc(C(=O)Nc3ccc([N+](=O)[O-])cn3)c3ccccc3n2)cc1	25µM*	-4%
Cc1ccc(-n2nc3cc(C)c(NC(=S)NC(=O)/C=C/c4ccco4)cc3n2)cc1	u	-5%
C/C(=N/NC(=O)CSCc1ccc(Cl)cc1)c1cccc(NC(=O)c2ccccc2)c1	u	-4%
CCOC(=O)c1c(NC(=O)C2CCCN(S(=O)(=O)c3ccccc3)C2)sc2c1CCCC2 (configuration not stated)	u	-3%
CCOC(=O)c1ccc(NC(=O)C2Cc3ccccc3C(=O)O2)cc1 (configuration not stated)	-3%	-2%
CCOc1ccccc1N1C(=O)CC(N(O)c2ccccc2)C1=O (configuration not stated)	-5%	-1%
Cc1cccc(NC(=O)C2CCCN(S(=O)(=O)c3cnc[nH]3)C2)c1C (configuration not stated)	9%	2%
Cc1ccc(OCc2ccc(C(=O)Nc3nccs3)o2)cc1C	1%	-1%
O=C1OCCN1C(=O)[C@H]1[C@H](c2ccc([N+](=O)[O-])cc2)C(c2cccc(Cl)c2)=NN1c1ccc(Br)cc1	3.5µM*	1%
CCOC(=O)c1[nH]c(C)c(CCC(=O)Nc2ccc(N(CC)CC)cc2C)c1C	-18%	4%
COc1cc2c(cc1NC(=O)Nc1cccc(C)c1)oc1ccccc12	u	18%
Nc1c(C(=O)Nc2ccccc2Br)sc2nc(-c3cccs3)ccc12	20µM*	-8%
COc1cc2c(cc1NC(=O)/C=C/c1ccccc1)oc1ccccc12	u	0%
